RORg inh: blocks mouse ROR gamma transcriptional activity. Potency, µM (doses to about 53.6 µM), for the others: top-dose activity change, negative = inhibition, most hits filed as inhibitors. 310,000 compounds, 5.4% hits. Drosophila S2 Gal4-RORgamma UAS-luciferase reporter, 20 h. P51450; further: on the % scale 0 is the no-effect control and ±100 the full control effect; nearly all actives have a fitted effect of over 60% in size
Target sequence (P51450 whole entry, looked up, the tested form may be a part): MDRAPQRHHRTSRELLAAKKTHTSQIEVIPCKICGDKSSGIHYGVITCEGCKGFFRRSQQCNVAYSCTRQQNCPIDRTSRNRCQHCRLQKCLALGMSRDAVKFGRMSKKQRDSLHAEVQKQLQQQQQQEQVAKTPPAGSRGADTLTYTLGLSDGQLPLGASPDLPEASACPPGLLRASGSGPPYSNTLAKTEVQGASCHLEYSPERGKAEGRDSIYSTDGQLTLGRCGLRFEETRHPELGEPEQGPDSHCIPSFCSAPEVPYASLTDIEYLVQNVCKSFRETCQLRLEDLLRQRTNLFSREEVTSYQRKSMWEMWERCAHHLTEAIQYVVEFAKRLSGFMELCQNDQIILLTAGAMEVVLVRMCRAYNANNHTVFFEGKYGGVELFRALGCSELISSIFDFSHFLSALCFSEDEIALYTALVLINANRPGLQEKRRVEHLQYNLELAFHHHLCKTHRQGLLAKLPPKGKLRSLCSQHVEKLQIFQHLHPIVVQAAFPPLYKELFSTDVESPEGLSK
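Drosophila S2 cells stably expressing Gal4-DBD/mouse RORγ fusion under metallothionein promoter plus UAS-luciferase; compound 1 h, then 700 uM CuSO4 induction for 20 h at ambient temperature; inhibition read as reduced luminescence.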
PINK1 expr mod: changes PINK1 expression | PINK1 immunofluorescence, high-content cytometry, 24 h | Potency, µM (titrated, usually from 76.6 µM), without a hit: at the highest dose activation (PINK1 increase), most hits filed as activators | 410,000 compounds, 0.2% hits; active means well fitted activation curve with a large enough effect; inconclusive means small, poorly fitted or top-dose-only effect; cell line not stated here; further: % of control where 0% means no effect; nearly all actives have a fitted effect of over 65% in size
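Stable cell line treated 24 h with compounds at 5 concentrations (CCCP controls), then fixed and immunostained for PINK1 plus nuclear and cell stains; PINK1 immunofluorescence quantified by laser-scanning microplate cytometry.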
Gal4-VP16 FLuc: Gal4-VP16 reporter inhibition counter-screen. Drosophila S2 Gal4-VP16 UAS-luciferase, luminescence, 20 h. Potency, µM (titrated, usually from 53.6 µM), for the others: at the highest dose activity, negative = inhibition, hits mostly inhibitors. 310,000 compounds, 3.5% hits;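 further: Gal4-VP16 expression switched on by copper sulfate through the metallothionein promoter; on the % scale 0 is the no-effect control and ±100 the full control effect; nearly all actives have a fitted effect of over 50% in size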
Epigenetic derep: epigenetic control regulation, reporter derepression. Potency, µM (titrated, usually from 53.9 µM), without a hit: at the top dose GFP activation, usual class: activators. 280,000 compounds, 0.2% hits. murine LDR cells, GFP reporter derepression, 30 h; further: % of control where 0% means no effect; nearly all actives have a fitted effect of over 60% in size
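GFP-positive cell count by laser-scanning cytometry (objects 20–120 um) after 30 h, 37 C compound exposure of murine LDR cells; reporter is CMV-GFP integrated at a silenced locus, inducible by HDAC or DNMT inhibitors.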
ClpP mod: qHTS Assay for Activators of ClpP; purified B. subtilis ClpP, FRET peptide cleavage, 20 min; ATP-dependent Clp protease proteolytic subunit (Bacillus subtilis (strain 168)), P80244; 340,000 compounds, 1.9% hits; Potency, µM (doses to about 57.5 µM), for inactives: at the highest dose activity change, negative = active; active means well fitted falling curve with a large enough effect; inconclusive means small, poorly fitted or top-dose-only effect; inactive means no such curve, though single readings can be large or run the other way; further: the source files actives as falling curves though it sought activators and does not explain the sign; nearly all actives have a fitted effect of over 65% in size
Target sequence (P80244 whole entry, looked up): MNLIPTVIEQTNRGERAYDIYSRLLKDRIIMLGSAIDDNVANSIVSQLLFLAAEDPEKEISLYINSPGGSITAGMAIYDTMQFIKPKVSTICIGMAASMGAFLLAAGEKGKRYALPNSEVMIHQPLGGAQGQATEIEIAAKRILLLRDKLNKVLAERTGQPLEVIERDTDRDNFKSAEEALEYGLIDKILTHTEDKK
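Purified B. subtilis ClpP, 10 microg/mL final in Tris/HCl pH8 with KCl, BSA, glycerol and Tween-20, cleaved an Abz/nitrotyrosine-quenched decapeptide. Fluorescence (ex 320, em 430) was read at 0 and 20 min at room temperature. Delta was normalized to 5.8 microM ADEP and DMSO/no-enzyme controls.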
Sfp inh: inhibitors of Bacillus subtilis Sfp phosphopantetheinyl transferase | Q9F4F7 | Biochemical Sfp PPTase activity, qHTS | Potency, µM, for inactives: largest response in the series, negative = inhibition, most hits filed as inhibitors | 310,000 compounds, 3.5% hits | AID 1490;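 further: the enzyme is Sfp with the accession as filed and its product quenches rhodamine fluorescence; 0% = enzyme reaction without inhibitor and -100% = no enzyme wells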
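Sfp 15 nM + cpd, 15 min RT; start w/ rhodamine-CoA 5 uM, BHQ-2-YbbR 12.5 uM (final); 50 mM Hepes pH 7.6, 10 mM MgCl2, 0.01% NP-40, 0.01% BSA; read 525/598 nm at 0 and 30 min.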
* = called active by the depositor; u = inconclusive; x = no result given; [ ] = another dose, or the depositor's remark. Sampled rows, rich in hits. Any-hit rate of the full collection: about 8.1%. Unless noted, the call rests on the fitted dose curve; in most records, active means well fitted curve in the direction sought with a large enough effect; inconclusive means small, poorly fitted or top-dose-only effect, or another doubt; inactive means no such curve, though single readings can be large; an effect the other way counts as inactive or inconclusive. Potency means the concentration at half of the fitted maximal effect.

SMILES	RORg inh	PINK1 expr mod	Gal4-VP16 FLuc	Epigenetic derep	ClpP mod	Sfp inh
CCc1ccc(-c2cc(C(=O)N/N=C/c3ccccn3)[nH]n2)cc1	13µM*	7%	u	1%	x	-11%
CCOC(=O)C(C(C)=O)c1c(Br)c(O)c(O)c2c(C(=O)c3ccc(C)cc3)coc12 (stereo unspecified)	13µM*	u	16µM*	0%	-2%	13µM*
Cc1ccc(Cl)cc1N1CCN(C(=O)c2cc3c(-c4ccccc4F)nn(C)c3s2)CC1	x	0%	x	-1%	-9%	x
CC(=O)NNc1nc(-c2ccc(NC(C)=O)cc2)cs1	-5%	-1%	u	1%	-2%	50µM*
CC(C)CCNc1nc2c(S(=O)(=O)c3ccc(Br)cc3)nnn2c2ccsc12	x	2%	x	-1%	-17%	x
COc1ccc(CCN2C(=S)NC3CC2(C)Oc2ccc([N+](=O)[O-])cc23)cc1OC (stereo unspecified)	16µM*	3%[38.3 µM]	u	2%	-1%	27%
Oc1cc(-c2nc3ccccc3s2)cc2c1OCCN(Cc1cn[nH]c1-c1ccc(Cl)cc1)C2	x	0%	x	x	x	x
Cc1ccc(C(=O)Nc2ccc3c(c2)OCO3)cc1	u	u	-25%	-1%	-2%	4%
CC(Oc1ccc(Cl)cc1)C(=O)Nc1nccs1 (stereo unspecified)	14µM*	-3%	-15%	-1%	-1%	17%
COc1ccc(/C=N/NC(=O)c2nn(-c3ccc(Cl)cc3)c(=O)c3c(N)scc23)cc1	-13%	1%[38.3 µM]	2%	-2%	-1%	-27%
CCCCCCCCCCCCCC[n+]1ccc(C)cc1	u	x	4µM*	x	x	56µM*
Cc1ccccc1C(=O)N1CCc2c(cnc(C)c2CNC(=O)CN2CCCCC2)C1	x	1%	x	x	x	x
CCOC(=O)c1c(C)[nH]c(O)c1C=Nc1ccccc1	34%	-1%	-6%	-2%	2%	u
O=Cc1ccc(-c2ccc(C(=O)O)cc2)o1	1%	1%	1%	1%	4%	-14%
Cc1cc2c(c(C)c1Cl)C(c1ccc3c(c1)OCO3)CC(c1ccccc1)O2 (stereo unspecified)	2%	x	5%	x	x	-15%
Cc1ccn2cc(C(=O)Nc3ccccc3N3CCOCC3)nc2c1	6%	x	-5%	3%	-3%	-11%
Cc1ccccc1OCCCn1c(=O)sc2ccccc21	2.8µM*	0%	10µM*	1%	-1%	-11%
C=C(C)Cn1c(-c2ccc(OC)cc2)nc2ccccc21	-40%	2%	-5%	2%	u	u
Cc1cc(=S)[nH]c2ccccc12	u	-5%	-2%	-3%	-1%	u
Cc1cc(NC(=S)Nc2ccccc2)ccc1Br	10µM*	-4%[38.3 µM]	u	0%	1%	1%
CCn1cc(C(=O)N2CCN(c3cccc(Cl)c3)CC2)c(=O)c2cc(S(=O)(=O)N3CCOCC3)ccc21	x	2%	x	3%	-2%	x
C=CCNC(=S)NNC(=O)c1ccc(OCCCC)cc1	8.9µM*	2%	u	-1%	12%	21%
Cc1ccc(-n2nnnc2SCC(=O)NCCc2ccccc2)cc1C	x	2%	x	-1%	1%	x
CCCCNCc1nc2ccccc2c(=O)[nH]1	10µM*	-1%	u	2%	x	u
Cc1ccccc1OCC(=O)OCc1cc(=O)n2nc(C3CCCCC3)sc2n1	x	6%	x	0%	-6%	x
SMILES	RORg inh	PINK1 expr mod	Gal4-VP16 FLuc	Epigenetic derep	ClpP mod	Sfp inh
Cc1cccc(CC(=O)NC2CC(=O)N(c3cccc(F)c3)C2)c1 (stereo unspecified)	x	5%	x	2%	1%	x
O=C(COC(=O)c1cc(NS(=O)(=O)c2cccs2)ccc1O)Nc1ccc(F)c(F)c1F	33%	2%	-8%	3%	x	8%
CCOC(=O)c1oc2cc(O)c(CC)cc2c(=O)c1-c1cscn1	39%	17%	-19%	0%	x	6%
Cc1ccc(S(=O)(=O)NN2C(=O)/C(=C/c3cccs3)SC2=S)cc1	-3%	2%	-3%	-3%	1%	79µM*
C=CCC(O)(C#Cc1ccccc1)c1ccccc1 (stereo unspecified)	27%	x	5%	-1%	x	-24%
COCC1CCCN(Cc2ccc3c(c2)CN(C(=O)c2cnn(C(C)C)c2)CCO3)C1 (stereo unspecified)	x	0%	x	x	x	x
CCOC(=O)C(Cc1ccc(O)cc1)NC(=O)c1cc2c(cn1)[nH]c1ccccc12 (stereo unspecified)	x	3%	x	x	5%	x
COC(=O)c1ccc(NC(=S)NC2CCCCC2C)cc1 (stereo unspecified)	7.9µM*	u	3.5µM*	0%	5%	10%
Cc1ccc2nc(-c3ccc(O)cc3)oc2c1	2.5µM*	-1%	7.1µM*	x	x	13%
N#Cc1ccccc1NC(=O)CSc1nc(-c2ccccc2)cc(C(F)(F)F)c1C#N	x	10%	x	13µM*	-9%	x
COC(=O)[C@@H]1CC[C@H](C)[C@@H](c2ccc(C)cc2)N1C(=O)c1ccc(/C=N/O[C@@H](C)CN2CCCCc3nc(C)c(C)cc32)cc1	u	x	20µM*	-1%	x	25µM*
O=C(O)CN1C(=O)/C(=C/c2ccc(N3CCCCC3)o2)SC1=S	-16%	1%	-1%	-2%	0%	28µM*
CCCOc1ccc(C(=O)NNC(=S)NC(C)=O)cc1	2%	12%[38.3 µM]	8%	-2%	-3%	u
COc1ccc(N2C(=O)CC(Sc3ncn[nH]3)C2=O)c(OC)c1 (stereo unspecified)	3.2µM*	3%[38.3 µM]	22µM*	10%	-2%	5.6µM*
Cc1nc(SCC(=O)NCCc2ccccc2)nc(C)c1C	0%	-1%	7%	-1%	16µM*	1%
O=C(O)c1nn(CC(=O)N2CCCCCC2)c(=O)c2ccccc12	-3%	2%	6%	3%	28µM*	20%
CCc1ccc(NC(=O)CCc2c(C)nn(-c3ccc(N4CCCC4)nn3)c2C)cc1	x	1%	x	1%	-4%	x
O=c1[nH]c(N/N=C/c2ccccc2Br)nnc1-c1ccccc1	u	3%	u	-3%	1%	50µM*
COc1ccccc1C(=O)CSc1n[nH]c(N)n1	-27%	0%	0%	9%	0%	89µM*
N#CC1=C(N)OC2=C(C(=O)CCC2)C1c1ccccc1 (stereo unspecified)	-18%	2%[38.3 µM]	8%	-1%	-2%	15%
CCOc1ccccc1N=Nc1c(C)[nH]n(C(N)=S)c1=O	0.45µM*	14%	1.3µM*	x	x	-22%
CCn1c(=NC(=O)CSC(C)=O)sc2cc(OC)ccc21	10µM*	5%	u	-1%	-4%	18%

Screens as filed in PubChem.
